Among all 190,000 compounds or so, about 1,300 (0.68%) were called active. Shown is part of a subset that was picked to be rich in actives. A number with no mark means an inactive call. No stated cut-off is given here; in the data, active means inhibition above about 50%; inactive means the rest.

Chain of Mannose-6-phosphate isomerase (Homo sapiens) (P34949 whole entry, looked up): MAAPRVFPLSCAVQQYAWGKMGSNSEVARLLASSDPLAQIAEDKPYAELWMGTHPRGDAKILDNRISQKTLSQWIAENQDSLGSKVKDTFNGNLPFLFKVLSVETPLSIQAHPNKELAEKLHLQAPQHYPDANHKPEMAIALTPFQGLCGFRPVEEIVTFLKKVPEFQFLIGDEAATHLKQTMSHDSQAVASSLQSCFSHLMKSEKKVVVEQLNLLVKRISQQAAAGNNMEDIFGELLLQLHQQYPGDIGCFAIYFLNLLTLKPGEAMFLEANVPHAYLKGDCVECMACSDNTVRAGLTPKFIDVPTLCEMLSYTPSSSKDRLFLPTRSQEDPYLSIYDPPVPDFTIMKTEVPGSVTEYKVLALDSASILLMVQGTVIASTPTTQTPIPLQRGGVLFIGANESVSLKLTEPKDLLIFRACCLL

This assay addresses Mannose-6-phosphate isomerase (Homo sapiens) (UniProt P34949). Briefly: human PMI inhibitors, high substrate, primary screen, biochemical, fluorescence intensity, high mannose 6-phosphate (AID 1220). The settings on record: recombinant PMI enzyme, coupled fluorescence intensity; at 20 µM; active compounds read high.
Take `Cc1cc(=O)oc(C)c1C(=O)OCC(=O)c1ccc2ccccc2c1`: the inhibition was -11.8%.

Consider `O=C(O)c1ccccc1NS(=O)(=O)c1ccc2c3c(cccc13)C(=O)N2`, for which the inhibition is -2%.

In the case of `CN(C)N1C(N)=C(C#N)C(c2cccnc2)C2=C1CCCC2=O` (stereo unspecified), the inhibition is 57.9% (active).

`Oc1c(C(Nc2ccccn2)c2cccnc2)cc(Cl)c2cccnc12` (stereo unspecified): the inhibition is 43.5%.

In the case of `O=C(NCc1ccccc1)C1=C[C@@H](c2csc3ccccc23)C[C@@H](OCc2ccc(CO)cc2)O1`, the inhibition was 44.5%.

In the case of `Cc1cc(Nc2ccc(F)cc2Cl)n2ncnc2n1`, the inhibition is 16.6%.

With `O=C(NCc1ccc(Cl)cc1)C(=O)NCC(c1cccnc1)N1CCN(c2ccc(F)cc2)CC1` (stereo unspecified), the inhibition is 2.5%.

For `O=C(NCc1ccccc1)Nc1cccn(Cc2ccccc2F)c1=O`, the inhibition was 20.5%.

For the compound `COc1ccc(Nc2nc(C)c(-c3ccccc3)s2)cc1`, the inhibition is 6.2%.

`Cc1ccc(Cn2c(=O)sc3ccccc3c2=O)cc1`: the inhibition was 8%.

As to `CCOC(=O)/C(N=Nc1ccc(C(=O)O)cc1[N+](=O)[O-])=C(\C)O`, the inhibition was -1.9%.

For the compound `COc1cc(/C=C(\C#N)C(=O)c2c(C)[nH]c3ccccc23)cc(OC)c1OC`, the inhibition is 10.2%.

For `COc1ccc(Br)cc1C1CC(=O)N2CN(C)CSC2=C1C#N` (stereo unspecified), the inhibition is 51.8% (active).

As to `Cc1cc(C)c(S(=O)(=O)/N=C2\C=CC(=O)C(Cl)=C2)c(C)c1`, the inhibition was -6.5%.

As to `COc1ccccc1N1CCN(C(=S)Nc2ccc3nc(N4CCOCC4)cc(C)c3c2)CC1`, the inhibition was 62.5% (active).

For `OC(CNc1ccccc1)Cn1ccc2ccccc21` (stereo unspecified), the inhibition was 7.5%.

In the case of `CCCc1[nH]n(-c2nc3ccccc3s2)c(=O)c1C=NCC1CCCO1` (stereo unspecified), the inhibition is 51% (active).

In the case of `O=C1CC(N2CCN(c3ccc(F)cc3)CC2)C(=O)N1c1ccc2c(c1)OCO2` (stereo unspecified), the inhibition was 24.1%.

As to `COc1ccc(Br)cc1C1CC(=O)N2CN(Cc3ccccc3)CSC2=C1C#N` (stereo unspecified), the inhibition was 55.7% (active).

In the case of `O=C(NNc1nc(-c2ccccc2)c2cc(Br)ccc2n1)c1ccc(S(=O)(=O)N2CCCCC2)cc1`, the inhibition is -0.2%.

For `NC(=O)C1=C[C@H](c2ccccc2)C[C@H](OCc2ccc(CO)cc2)O1`, the inhibition was 59.2% (active).

For `CC(NC(=O)Cc1ccccc1)c1nc2ccccc2[nH]1` (stereo unspecified), the inhibition is -7.3%.

As for `CCc1nnc(N/N=C/c2ccccc2F)n1N`, the inhibition is 5.2%.

On to `COc1ccc(NC(=S)Nc2ccccc2)cn1`, for which the inhibition is 8.5%.

For the compound `Cc1ccccc1N=Nc1ccc(O)c2ncccc12`, the inhibition was 31.3%.

Regarding `COc1ccccc1CN1CCCCC1C(=O)O` (stereo unspecified), the inhibition is -6.1%.

With `O=S(=O)(c1ccc(NC(=S)Nc2ccccc2)cc1)N1CCOCC1`, the inhibition was -2.7%.

For the compound `N#C/C(=C\c1ccc(O)c([N+](=O)[O-])c1)c1nc2ccccc2s1`, the inhibition is 0.6%.

For `COc1cc2c(cc1OC)CN(Cc1cc(OC)c(O)c(OC)c1)CC2`, the inhibition is 69.5% (active).

As for `CCCN1CCN(c2nc3c([nH]2)c(=N)ncn3CC(O)CO)CC1` (stereo unspecified), the inhibition was 2.5%.

For `CCN1C(=O)C2C(c3cccc(F)c3)NC(CC)(C(=O)OC)C2C1=O` (stereo unspecified), the inhibition is 2.1%.

Consider `Cc1ccc(NS(=O)(=O)c2ccc3[nH]c(=O)c(=O)[nH]c3c2)cc1Cl`, for which the inhibition was 14.3%.

For `CC(C)c1ccc(NC(=O)COc2ccccn2)cc1`, the inhibition is 4.4%.

Regarding `CC1=Nc2ncnn2C(c2ccccc2)/C1=N\O` (stereo unspecified), the inhibition was -9.4%.

With `CCn1cc(S(=O)(=O)CC(=O)Nc2ccc3c(c2)OCCO3)c2ccccc21`, the inhibition is 53.3% (active).

As for `COCCNCC1C(Oc2ccc(Cl)cc2)C(=O)N1c1ccccc1C` (stereo unspecified), the inhibition is 50.7% (active).

Take `COc1cccc(C(=O)N2CCN(Cc3ccccc3[N+](=O)[O-])CC2)c1`: the inhibition was -13.8%.

As to `O=C(O)c1cccc(NS(=O)(=O)c2ccc(C3CCCCC3)cc2)c1`, the inhibition is -7%.

As to `Cc1ccn2cc(C(=O)Nc3ccc4c(c3)OCCO4)nc2c1`, the inhibition was 8.6%.

Take `CC(=O)N(C)C1=C(O)c2ccccc2C(=O)C1=O`: the inhibition was 19.6%.

As for `Cc1nn(-c2ccccc2)c(Cl)c1C1C(C#N)=C(N)Oc2c1c(C)nn2-c1ccccc1` (stereo unspecified), the inhibition was 9%.

Take `Cc1ccc(S(=O)(=O)NNC(=O)c2sccc2-n2cccc2)cc1`: the inhibition is -2.5%.

Regarding `c1ccc(-n2cccc2CNC2CCCCC2)cc1`, the inhibition was -4.6%.

As for `COc1cc(C2C(C#N)=C(C)NC3=C2C(=O)CC(C)(C)C3)ccc1O` (stereo unspecified), the inhibition was 3.8%.

With `CCOc1cc(N2CCOCC2)c(OCC)cc1NC(=O)Cc1cccc(OC)c1`, the inhibition was 8.1%.

Take `CCOc1cc2[nH]c(=O)n(CCCN3CCN(c4ccc(OC)cc4)CC3)c(=O)c2cc1OCC`: the inhibition is 21.4%.

`COc1ccc(/C=N\NC(=O)c2cccc(Br)c2)c(OC)c1`: the inhibition is 3%.

Consider `COc1cc(NC(=S)Nc2cccc(C)n2)cc(OC)c1OC`, for which the inhibition is -3.5%.

With `O=C1COc2ccc3ccccc3c2CN1`, the inhibition is -0.8%.

`Cc1cc(Cl)ccc1OCCCC(=O)N1CCCCC1`: the inhibition was -5.5%.

Regarding `CCOc1cc(N2CCOCC2)c(OCC)cc1NC(=O)CSc1cccc[n+]1[O-]`, the inhibition was 16.7%.

Take `Cc1cc(Cl)ccc1Oc1ccc(C(N)=O)cc1[N+](=O)[O-]`: the inhibition was 5.8%.

On to `CC(C)CC(=O)O/N=C1\C(=O)N(Cc2ccc(Cl)cc2)c2ccc([N+](=O)[O-])cc21`, for which the inhibition is 22.3%.

As to `Cc1nn(-c2ccc(Cl)cc2)c(N)c1C(O)(CSc1nccn1C)C(F)(F)F` (stereo unspecified), the inhibition is 10.3%.

`CCOc1ccccc1NC(=S)NCC1CCCO1` (stereo unspecified): the inhibition was -3.2%.

Consider `COc1cc(CN2CCN(c3ccc(C)cc3)CC2)cc([N+](=O)[O-])c1O`, for which the inhibition was 10.7%.

`CCC(CC)c1nnc(NC(=O)c2ccco2)s1`: the inhibition is 8.5%.

`O=C(Oc1cccc2c(OC(=O)N3CCOCC3)cccc12)N1CCOCC1`: the inhibition was 2.4%.

Regarding `Nc1ccccc1Nc1cc(-c2ccccc2)[nH]n1`, the inhibition is 28%.

Turning to `COc1ccc2c(c1)Cc1sc(NC(=O)c3ccco3)nc1-2`, the inhibition is 45.8%.

Take `CCN(CC)c1ncnc2sc(C(=O)N3CCN(c4ccccc4)CC3)c(C)c12`: the inhibition is 6.5%.

Regarding `CCOc1cc(N2CCOCC2)c(OCC)cc1NC(=O)c1ccc(=O)n(Cc2ccccc2)n1`, the inhibition was 7.5%.

For `O=C1C(Nc2ccc(O)cc2)=C/C(=N/S(=O)(=O)c2cccs2)c2ccccc21`, the inhibition was 47.6%.

For `Cc1ccc(NC(=O)c2ccc(F)c(S(=O)(=O)N3CCOCC3)c2)cc1F`, the inhibition was 0.5%.

For the compound `O=C(COc1ccccc1)Nc1ccc(CSc2ccccc2)cc1`, the inhibition is 2.7%.

Turning to `Cc1nnc(SCC(=O)NC2CCCCC2)n(N)c1=O`, the inhibition is -2.5%.

`COC(=O)c1ccc(C(=O)Nc2ccc(N)cc2N)cc1`: the inhibition is 50.3% (active).

With `CCN(CC)CCNC(=O)CSc1c2c(nc3cc(Cl)ccc13)CCCC2`, the inhibition is 56.3% (active).

For `CCOc1ccc(N=C2Sc3nc4ccc(C)cc4cc3CN2CCOC)cc1`, the inhibition is 9.3%.

`Cc1c(C(=O)Nc2cccc3cccnc23)oc2ccccc12`: the inhibition was -0.2%.

As for `Clc1cccc(OCCn2cncn2)c1Cl`, the inhibition was -4.8%.

Turning to `COc1cc(OC)cc(-c2nnc(SCc3c(F)cccc3Cl)o2)c1`, the inhibition is 8.3%.

As to `CCN1C(=C(C#N)C#N)C=Cc2cc(C)ccc21`, the inhibition is 5.3%.

As for `O=S1(=O)N=C(N2CCc3ccccc3C2)c2ccccc21`, the inhibition was -8.5%.

As to `COC(=O)c1ccc(NC(=O)COc2ccc(C3C(C#N)=C(N)Oc4c3ccc3ccccc43)cc2OC)cc1` (stereo unspecified), the inhibition was 15.5%.

Regarding `CCCn1c(=O)c2c(nc(Br)n2CCC)n(C)c1=O`, the inhibition was -0.3%.

For `Cc1nc(-c2ccccc2)ccc1C(=O)O`, the inhibition was 0.4%.

Take `Cc1nc2ccc(NC(=S)N3CCN(c4ccccn4)CC3)cc2nc1C`: the inhibition is 18.3%.

Turning to `COc1ccc(NC(=O)Nc2ccc(N3CCOCC3)c3nonc23)c(OC)c1`, the inhibition is 55.8% (active).

With `Cc1ccc(O)c(C=Nc2cc(C)ccc2O)c1`, the inhibition is 23.3%.

Consider `COc1ccc(/C=C(\C#N)C(=O)c2c(C)[nH]c3ccccc23)cc1OC`, for which the inhibition was 8.5%.

As to `Cc1cc(NC(=O)c2cc(-c3ccco3)on2)n(-c2ccccc2)n1`, the inhibition was 26.3%.

Regarding `CCOC(=O)c1nn(-c2ccc(C)c(C)c2)c(=O)c2c(N)scc12`, the inhibition was 54.4% (active).

Consider `CSc1ccccc1NC(=O)CN(C)CC(=O)Nc1ccccc1F`, for which the inhibition was -13.9%.

As to `CCN(CC(=O)Nc1cccc(C(C)=O)c1)S(=O)(=O)c1ccc(C)cc1`, the inhibition is -6.4%.

`CC(C)OCc1c(C(=O)OC/C(O)=C(\C#N)c2nc3ccccc3[nH]2)oc2ccccc12`: the inhibition was 28.4%.

As to `CC(C)(C)NC(=S)NCc1ccc2c(c1)OCO2`, the inhibition is -10.4%.

As for `O=c1[nH]c(Cc2ccccn2)nc2scc(-c3ccccc3Cl)c12`, the inhibition was -108%.

In the case of `NNC(=O)COc1cccc2cccnc12`, the inhibition is -9.1%.

`O=[N+]([O-])c1ccc(N2CCOCC2)cc1N1CCCCC1`: the inhibition is -3.2%.

For the compound `CCCOC1(NC(=O)c2ccccc2)C(C)=CC(=O)C=C1C`, the inhibition is 55.4% (active).

In the case of `O=C(NC(c1ccc(Cl)cc1)c1cc(Cl)c2cccnc2c1O)c1cccnc1` (stereo unspecified), the inhibition was 2.3%.

Regarding `COc1cc(OC)cc(C(=O)NCC2CCCO2)c1` (stereo unspecified), the inhibition is 12.6%.

As for `C/C(=C\C(=O)N1CCc2ccccc21)C(=O)O`, the inhibition is 61.3% (active).

As for `CCC(C)(C)NC(=O)C(c1ccccn1)N(C(=O)c1csnn1)c1ccc(C)cc1` (stereo unspecified), the inhibition is -1.6%.

For the compound `COc1ccc(C(=O)Nc2nc3ccc(S(C)(=O)=O)cc3s2)cc1OC`, the inhibition is 7.7%.

In general, inhibition refers to the relative decrease from the control value, in per cent.

The record behind these values is PubChem BioAssay AID1220 (Sanford-Burnham Center for Chemical Genomics, 2008).
